Assay outcomes deposited in PubChem by several laboratories.
TIM10 inh: growth inhibitors of TIM10 yeast strain; S. cerevisiae TIM10 strain growth, BacTiter-Glo luminescence, 24 h; inhibition, % at 10 µM; 330,000 tested, 1.4% active;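 active = inhibition of 40% or more at the single tested concentration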;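 also: wild-type TIM10 isogenic control strain grown at permissive 25 °C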
tim23-1 inh: tim23-1 yeast growth inhibition. S. cerevisiae tim23-1 growth, BacTiter-Glo luminescence, 24 h. AID 463212. 330,000 tested, 1.3% active. inhibition, % at 20 µM;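 active = growth inhibition of the mutant yeast at or above 50%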;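 also: temperature-sensitive mutant grown at 25 °C; plate controls were DMSO-treated mutant yeast for no effect and medium wells lacking yeast for full effect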
V-ATPase pHluor: alters yeast V-ATPase proton transport; 350,000 tested, 0.37% active; response, % at 10 µM; S. cerevisiae, pHLuorin cytosolic pH fluorescence; in the data active = response mostly above about 7.3%, no sharp cut-off; inactive = mostly below about 5.4%; also: actives read high
tim10-1 inh: growth inhibitors of tim10-1 mutant yeast; S. cerevisiae tim10-1 ts strain growth, BacTiter-Glo, 24 h; inhibition, % at 20 µM; 330,000 tested, 2.2% active; AID 463190;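 active = inhibition of at least 40%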;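 also: mutant grown at 25 °C; 0% = DMSO wells with yeast and 100% = wells holding no yeast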
NALP1 inh: NALP1 inhibition | S. cerevisiae NALP1/ASC/caspase-1 growth, X-gal OD620, 72 h | inhibition, % at 10 µM | 280,000 tested, 0.61% active | AID 2071; in the data active = inhibition mostly above about 24%, no sharp cut-off; inactive = mostly below about 32%
NLRP3 yeast inh: NALP3 inhibition in yeast | Yeast reconstituted NLRP3/ASC/caspase-1, beta-gal luminescence, 24 h | inhibition, % at 10 µM | 330,000 tested, 0.39% active | AID 2825;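 active = inhibition of 50% or more; inactive = inhibition below 50%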;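 also: plate controls were induced DMSO wells for no effect and uninduced yeast grown without galactose for full effect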
tim23-1 conf: confirmation of tim23-1 mutant yeast growth inhibitors; shares compounds with tim23-1 inh; S. cerevisiae tim23-1 growth, BacTiter-Glo luminescence, 24 h; inhibition, % at 20 µM; 4,400 tested, 83% active;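 active = inhibition above about 39% in either of two replicate wells at 20 µM, limit read from the data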;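 also: temperature-sensitive tim23-1 mutant grown at 25 °C; 0% = DMSO wells with yeast and 100% = medium wells without yeast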
* hit, by the source's call; x = not tested or not shown. The list is not random: actives were taken first. Their share in the collection is about 4.2%.

SMILES	TIM10 inh	tim23-1 inh	V-ATPase pHluor	tim10-1 inh	NALP1 inh	NLRP3 yeast inh	tim23-1 conf
O=C(N/N=C/c1ccc2c(c1)OCO2)c1ccc2c(c1)OCCO2	15	29	-1	-53	27	9	x
COc1cc2c(cc1OC)C(c1ccc(Cl)cc1)=NCC2	8	-4	-3	-2	x	32	x
O=C(N[C@H](Cc1cc(=O)[nH]c2ccccc12)C(=O)O)c1ccc(Cl)cc1	13	15	-1	6	12	9	x
O=C(c1sc2ccccc2c1Cl)N1CCN(c2ccc(F)cc2)CC1	32	8	1	28	14	0	x
O=C(OCc1c(-c2ccccc2)ncc2ccccc12)c1ccco1	28	55*	-1	24	x	37	40
CCCCC1NC(=S)N(C2CCCCC2)C1=O (configuration not stated)	33	58*	0	8	7	-12	22
Brc1ccccc1/C=N/Nc1ccc2ccccc2n1	29	26	-2	33	-1	15	x
Cc1nc2ccccc2n2c(-c3ccccc3)c3c(=O)n(C)c(=O)n(C)c3c12	5	17	1	14	-29	18	x
COc1c(O)cc2c(c1O)C(=O)CC(c1ccccc1)O2 (configuration not stated)	9	44	x	28	-18	19	x
CCOC(=O)C1CCN(S(=O)(=O)c2ccc3c(c2)CCN3C(C)=O)CC1	19	29	1	22	-4	2	x
Cc1cc(-c2ccccc2)nc(-c2ccccc2)c1C	24	13	-1	13	-4	-12	x
CCCCN(Cc1ccccc1)S(=O)(=O)c1cc(Br)cc2c1N(C(C)=O)C(C)C2 (configuration not stated)	33	56*	1	23	27	22	53*
Cc1cccc(N=Nc2ccc(O)c3ncccc23)c1	17	60*	-4	18	15	27	56*
CCOC(=O)c1cnn(-c2ccccc2)c1NC(=O)c1cccs1	1	9	4	7	-13	-7	x
COCCOC(=O)c1c(C)n(C)c2ccc(OC(=O)c3ccccc3OC)cc12	6	30	1	24	18	15	x
COc1cccc(C(=O)Nc2ccccc2C(=O)N2CCCC2)c1	2	94*	0	20	5	4	12
Cc1cccn2c(=O)c(/C=C(\C#N)C(=O)NCc3ccco3)c(N3CCCCCC3)nc12	17	53*	-1	31	1	5	48*
Cc1cc2c(c(C)c1Cl)C(c1ccc3c(c1)OCO3)CC(=O)O2 (configuration not stated)	-7	45	0	22	x	x	x
Cc1cc2ccccn2c1C(=O)c1cc([N+](=O)[O-])cc([N+](=O)[O-])c1	38	56*	1	39	-3	12	67*
CC(=O)N1CCCC(N2CCN(c3cccc(C(F)(F)F)c3)CC2)C1 (configuration not stated)	-4	1	-1	-23	28	9	x
Cc1cccc(C2=NN(c3ccccc3)[C@H](CO)[C@H]2c2ccc(F)cc2)c1	20	51*	-2	28	x	x	34
COc1cccc(/C(C)=N/Nc2ccc(S(=O)(=O)N3CCCCC3)cn2)c1	39	51*	3	27	x	3	44*
CCOc1ccc(/C=N/n2c(C3CCCCC3)n[nH]c2=S)cc1	37	74*	2	28	-2	24	21
Cc1ccc(N=Cc2cc(Cl)cc(Cl)c2O)nc1	10	66*	-7	8	37	5	76*
OC[C@@H]1[C@@H](c2ccc(Cl)cc2)C(c2ccc(F)cc2)=NN1c1ccccc1	17	56*	0	34	x	x	36
SMILES	TIM10 inh	tim23-1 inh	V-ATPase pHluor	tim10-1 inh	NALP1 inh	NLRP3 yeast inh	tim23-1 conf
CCOC(=O)c1ccc(NC(=O)CSc2nc(=O)n3cccc(C)c3n2)cc1	-6	52*	-2	22	x	-8	50*
CCN(CC(=O)Nc1ccc(NC(C)=O)cc1)C(=O)c1c(-c2c(F)cccc2Cl)noc1C	3	2	-1	-5	4	18	x
CN(C)c1ccc(/C=N/NC(=O)c2ccc3c(c2)OCCO3)cc1	8	58*	-1	-9	8	26	38
Cc1nnc2n(Cc3ccccc3)c(=O)c3c4c(sc3n12)COC(C(C)C)C4 (configuration not stated)	-1	55*	5	26	3	7	38
Cc1ccc2oc(C(Cl)(Cl)Cl)cc(=O)c2c1	30	75*	1	38	-4	24	76*
CC(C)CC(/C(O)=C(\C#N)c1nc2ccccc2[nH]1)N1C(=O)c2ccccc2C1=O (configuration not stated)	13	29	-2	12	9	7	x
Cc1cccc(NS(=O)(=O)c2ccc3c(c2)oc(=O)n3C)c1C	0	95*	-1	-5	-8	8	20
COc1ccc(NC(=O)CSc2nc(-c3ccc(C)cc3)cc(C(F)(F)F)c2C#N)cc1	12	-20	0	-2	1	-4	x
CCn1c(C(C)NC(=O)c2ccc(OC)c(OC)c2)nc2ccccc21 (configuration not stated)	-17	11	2	21	6	2	x
CCC1CCCCN1S(=O)(=O)c1ccc(NC(=O)c2ccncc2)cc1 (configuration not stated)	24	79*	0	32	17	-5	30
O=C(Nc1ccc(Nc2ccccc2)cc1)C(Cl)Cl	29	37	-4	6	56	34	x
O=C(On1c(-c2ccccc2)nc2ccccc2c1=O)c1ccco1	33	75*	2	15	3	35	57*
COc1ccc(S(=O)(=O)N2CCc3ccccc3C2)cc1	29	53*	-4	19	5	27	45*
Oc1ccc2ccccc2c1/C=N/c1nccs1	26	57*	-2	25	10	-7	60*
C/C(=C\c1ccc2c(c1)OCO2)C1Nc2cccc3cccc(c23)N1	22	52*	4	31	x	5	47*
COc1nc(N(c2ccccc2)c2ccccc2)nc(-n2ccnc2)n1	-25	-7	-2	-14	-16	8	x
COc1ccc(OCC(=O)NCCCN2CCOCC2)cc1	-1	6	2	11	-78	3	x
Cc1c(C(=O)O/N=C(\N)c2ccccn2)cccc1[N+](=O)[O-]	29	25	3	27	-13	21	x
CCC1CCc2sc(C(=O)NCC3CCCO3)cc2C1 (configuration not stated)	7	51*	0	11	x	27	38
CCOC(=O)C1CN(S(=O)(=O)c2ccccc2)c2cc(S(=O)(=O)CC)ccc2O1 (configuration not stated)	8	6	1	27	9	15	x
Cc1ccc(NC(=O)c2ccc(Cl)c(NC(=O)c3cccs3)c2)cc1	26	66*	-4	18	8	46	66*
Fc1ccccc1N=C1NN=C(c2ccccc2)CS1	-4	20	0	18	-2	24	x
NC(=O)c1c(NC(=O)c2ccccc2F)sc2c1CCCC2	22	54*	2	29	16	37	49*
